Assay outcomes deposited in PubChem BioAssay by Sanford-Burnham Center for Chemical Genomics.
CF NFkB inh = inhibitors of PAF-induced NF-kB signaling, primary screen, cell-based, GFP fluorescence, uHTS; KKLEB NF-kB-GFP reporter, GFP fluorescence overnight; inhibition, % at 5 µM; AID 588850, 2011; 360,000 tested, 0.86% active;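 active means at least 50% inhibition at 5 µM, scaled per plate between neutral and stimulator controls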;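 further: PAF is a Pseudomonas aeruginosa culture filtrate used as stimulus; plate controls were PAF-stimulated DMSO wells for no effect and unstimulated DMSO wells for full effect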
TWEAK Fn14 block = inhibitors of TWEAK-Fn14 signaling, primary screen, luciferase reporter cells, uHTS; TWEAK-stimulated Fn14 reporter cells, luciferase luminescence, 8 h; inhibition, % at 10 µM; 360,000 tested, 2% active; AID 1159606, 2016; in the data active means inhibition above about 50%
HIF-2a block = HIF-2a reporter inhibitors, primary screen, luminescence, 786-0 RCC cells; 786-0 RCC cells HIF-2a reporter, luciferase luminescence, overnight; inhibition, % at 18.8 µM; 360,000 tested, 0.72% active; AID 624352, 2012;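 active means inhibition of the luminescence signal of 40% or more relative to plate controls, in a single-dose primary screen at 18.75 µM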
TROY NFkB inh = inhibitors of TROY-driven NF-kB signaling, primary screen, Q293 LMP1-TROYcd cells, NF-kB luciferase, uHTS | Q293 LMP1-TROYcd NF-kB luciferase reporter, 4 h | AID 1347056, 2019 | inhibition, % at 10 µM | 360,000 tested, 0.98% active;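 active means compounds whose plate-normalised and pattern-corrected inhibition of the luciferase reporter signal at the single screening dose is 50% or more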
KKLEB tox = cytotoxicity in KKLEB CF airway cells, primary screen, cytotoxicity control for CF NF-kB inhibitor project, cell-based, uHTS, fluorescence assay plates; KKLEB CF airway cells viability, ATPlite luminescence, overnight; hits give low values; cells stimulated with P. aeruginosa culture filtrate; 360,000 tested, 0.36% active; activity change (cytotoxicity), % at 5 µM; AID 602141, 2011;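 active means corrected activity change at or below -50% at 5 µM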
Peg3 promoter = Peg3 promoter-driven luciferase inhibitors, primary screen, cell-based, HeLa, luciferase luminescence; HeLa PEG-Prom luciferase reporter, overnight; inhibition, % at 20 µM; 360,000 tested, 1.7% active;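 active means inhibition of at least 50% at 20 µM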
Starred values were filed as active, the others as inactive; x = not tested or not shown. A selection: hits, their analogues and other compounds. The true share with any hit is near 4%.

SMILES | CF NFkB inh | TWEAK Fn14 block | HIF-2a block | TROY NFkB inh | KKLEB tox | Peg3 promoter
CCOc1ccc(NC(=O)c2ccncc2)cc1 | 6 | 9 | -33 | -1 | -1 | -50
CCCCOCCCNc1ncnc2c1[nH]c1ccccc12 | -2 | 60* | 7 | 38 | -3 | 11
COc1ccc(NC(=O)CCS(=O)(=O)c2ccc(Cl)cc2)cc1 | 2 | -19 | 7 | -7 | 1 | -18
CC1(C)CCCN(C(=O)c2ccc3c(c2NCCO)C(=O)c2ccccc2C3=O)C1 | -2 | 25 | 40* | 9 | -1 | 23
S=c1[nH]nc(C2CCCCC2)n1/N=C/c1ccncc1 | 85* | 82* | 11 | 14 | -12 | 2
Cc1ccc(-n2ncc3c2CC(C)(C)CC3NC(=O)CCN2CCCO2)cc1 (stereo not given) | -19 | -4 | 7 | -29 | 11 | 50*
Cc1c(C(=O)N2CCN(c3ccc([N+](=O)[O-])cc3)CC2)oc2ccccc12 | 11 | -5 | 1 | 21 | 4 | 24
O=C(Nc1cccc(S(=O)(=O)N2CCCCC2)c1)c1ccc2c(=O)n3c(nc2c1)CCCCC3 | 6 | 71* | -6 | 55* | 6 | 90*
O=[N+]([O-])c1ccc(NN=Cc2cccc3ccccc23)nc1 | -58 | -39 | -72 | -38 | -5 | -72
O=C(CCN1C(=O)/C(=C\c2ccccc2)SC1=S)N1CCCCC1 | 33 | 26 | 45* | -28 | 0 | 94*
CC(C)N(C(=O)COC(=O)c1ccc(O)cc1)C(C)C | -8 | -1 | -8 | -18 | 5 | 14
COc1cc(OC)c2ccc(=O)oc2c1C(CCN1CCCC(C)C1)c1ccc(N(C)C)cc1 (stereo not given) | 14 | -6 | -6 | -7 | 0 | -12
CCC1(C)Cc2c(sc3nnn(CC(=O)Nc4ccc(C)cc4)c(=O)c23)CO1 (stereo not given) | -6 | 5 | 12 | 5 | 7 | 42
Cc1nn(C)c(C)c1S(=O)(=O)N(CC(=O)Nc1ccc2c(c1)OCO2)c1ccc(C(C)C)cc1 | 2 | 15 | 12 | 9 | -2 | 8
CC(C)(C)c1ccc(-c2noc(CNC(=O)c3ccco3)n2)cc1 | -3 | 6 | -104 | -3 | -4 | -67
Cn1c(N2CCOCC2)c(/C=N/O)c2ccccc21 | 6 | 7 | 19 | -15 | 9 | 11
CCN(CC)S(=O)(=O)c1ccccc1/C=N\O | 8 | 62* | -9 | 32 | -5 | -9
Cc1ccc(-c2nc3ncccc3o2)cc1NC(=O)c1sc2ccccc2c1Cl | -2 | -60 | 8 | -12 | -1 | 78*
O=C(Nc1ccc(Cl)c(Cl)c1)N1N=CCC1c1ccccc1 (stereo not given) | -12 | 11 | -34 | -8 | 13 | -4
C=CCC[C@@H](Cc1ccc(F)cc1)C(=O)OC[C@@H](NC(=O)[C@@H](CC=C)CC(=O)N(CCO)Cc1ccccc1)c1ccccc1 | 13 | 43 | 17 | 30 | -2 | 38
O=C(c1ccco1)N1CCN(C(=O)c2ccccc2[N+](=O)[O-])CC1 | 2 | -3 | -1 | -7 | 3 | -2
CCn1c(C)cc(/C=C2/NC(=O)N(c3ccccc3)C2=O)c1C | -20 | 74* | -225 | 74* | 10 | -239
COc1cc(OC)c(OC)cc1/C=N/Nc1nc2ccccc2[nH]1 | -1 | -5 | 20 | 44 | 13 | 0
O=C(Nc1nccs1)c1sc2cc(Cl)ccc2c1Cl | -19 | 102* | -108 | -105 | -12 | -87
Cc1ccc2c(c1)C(=O)C(=O)N2Cc1ccc(F)cc1 | 3 | 14 | 9 | -15 | -16 | 10
SMILES | CF NFkB inh | TWEAK Fn14 block | HIF-2a block | TROY NFkB inh | KKLEB tox | Peg3 promoter
COc1cc2c(cc1OC)C(c1ccc(-c3cc(Cl)ccc3Cl)o1)=NCC2 | 16 | 36 | 22 | 7 | -17 | 48
COc1ccc(-c2cc3nc4n(c(=O)c3s2)CCCCC4)cc1 | -5 | 31 | -195 | 2 | -14 | -214
CCN1CCN(c2c(Cl)cccc2NC(=O)c2ccc([N+](=O)[O-])o2)CC1 | 50 | 1 | -2 | -4 | -12 | 52*
CC1CCCN(C(=O)c2ccc(S(=O)(=O)N3CCC(c4nc5ccccc5s4)CC3)cc2)C1 (stereo not given) | 5 | 57* | -4 | 52* | -4 | -57
CC(=O)N(C)c1ccc(C=C2C=Cc3ccccc32)cc1 | -42 | 79* | -106 | 71* | -19 | -160
CC(C)NC(=O)c1cc(C2CCCCN2C(=O)c2ccccc2)on1 (stereo not given) | -2 | -18 | 6 | -30 | -7 | 4
CCn1cc([N+](=O)[O-])c(C(=O)N2CCCc3ccccc32)n1 | -8 | 9 | 10 | -19 | -4 | 18
O=Nc1c(O)c2ccccc2c2ccccc12 | 89* | 98* | 24 | 42 | -88* | 96*
CC1CCCCC1NC(=O)c1ccc2c(c1)OCCO2 (stereo not given) | 26 | -1 | -219 | -12 | -8 | -157
Cc1cc(C(C)(C)C)cc(S(=O)(=O)NCCO)c1C | 8 | 85* | 14 | x | 4 | 18
CCN(CC)CCNC(=O)CCc1c(C)nc2c(c(C)nn2-c2ccc(C)cc2)c1C | 17 | -13 | 28 | -21 | -11 | 73*
CN(C)CCN(Cc1ccc(Cl)cc1)c1ccccn1 | -8 | -8 | 5 | -3 | 39 | -34
CC(Sc1nnc(NC(=O)c2cc3ccccc3oc2=O)s1)c1ccccc1 (stereo not given) | 21 | -27 | 5 | 1 | -17 | 31
Cc1ccc(-c2cccc(C(=O)NCCc3ccccc3)n2)c2ccccc12 | 37 | -35 | -58 | -12 | -23 | -49
NC(Cc1ccccc1)c1csc(Nc2ccc(C(F)(F)F)cn2)n1 (stereo not given) | 1 | 24 | 5 | 9 | 3 | 100*
Cc1cc(C)n(-c2nc(NCCN(C)C)c3c4c(sc3n2)CCCC4)n1 | 27 | -51 | -66 | -26 | -25 | 103*
O=c1c2sc(-c3ccccc3)cc2nc2n1CCCCC2 | 4 | 27 | -263 | -34 | -6 | -211
O=C(NC(=S)Nc1cc([N+](=O)[O-])ccc1O)c1ccc2c(c1)OCO2 | 22 | 71* | -88 | 70* | 1 | -41
